Compound activity deposited in PubChem BioAssay by National Center for Advancing Translational Sciences (NCATS).
An excerpt weighted towards active compounds, which were near 6.5% of everything screened.
Vaccinia mCherry = inhibitors of vaccinia virus infection (mCherry reporter signal). Vaccinia virus mCherry reporter infection, fluorescence. 310,000 compounds, 0.63% hits. Potency, µM (top dose mostly 36.5 µM), without a hit: top-dose activity change, negative = inhibition, usual class: inhibitors. AID 720579; calls by dose curve; tested in A549 cells; note: potency is the fitted concentration of half-maximal effect; nearly all actives have a fitted effect of over 35% in size
VACV Venus inh = vaccinia inhibition (Venus reporter) | Potency, µM (titrated, usually from 36.5 µM), for inactives: at the highest dose activity change, negative = inhibition, usual class: inhibitors | 330,000 compounds, 0.46% hits | Vaccinia virus Venus reporter expression, fluorescence; calls by dose curve; tested in A549 cells; note: potency is the fitted concentration of half-maximal effect; nearly all actives have a fitted effect of over 30% in size
Marburg entry inh = Marburg virus entry inhibition; 300,000 compounds, 1.8% hits; Potency, µM (titrated, usually from 37.8 µM), for the others: at the top dose activity change, negative = inhibition, actives largely listed as inhibitors; AID 540276; Marburg virus pseudotyped entry inhibition, cell reporter; calls by dose curve; tested in HEK293 cells; note: potency is the fitted concentration of half-maximal effect
HCMV inh = human cytomegalovirus inhibition. HFF cells, HCMV-luciferase reporter, 72 h; hits give low values. activity change, negative = inhibition, % at 57.5 µM. 410,000 compounds, 4.5% hits. AID 1259415; in the data active = activity change below about -60%; inconclusive = no clear call, values can overlap the other calls; inactive = above about -39%
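Screen run at 2 compound doses on HFFs infected with reporter HCMV, MOI 1 PFU/cell. Luciferase activity from cell lysates at 72 h post infection gave inhibition relative to buffer-only and Salinomycin wells.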
FMDV inh = foot and mouth disease virus antiviral activity; FMDV antiviral cell-based qHTS; Potency, µM (highest dose often 57.9 µM), for inactives: at the highest dose activity change, negative = inhibition, usual class: inhibitors; 410,000 compounds, 1.2% hits; AID 1159524; calls by dose curve; tested in HEK293T cells; note: read-out not given here; potency is the fitted concentration of half-maximal effect; nearly all actives have a fitted effect of over 45% in size
LASV entry inh = blocks Lassa virus binding to or entry into cells. Lassa virus pseudotype entry inhibition, cell reporter. Potency, µM (series often up to 37.9 µM), for the others: top-dose activity change, negative = inhibition, usual class: inhibitors. 300,000 compounds, 1.2% hits. AID 540256; calls by dose curve; tested in HEK293 cells; note: potency is the fitted concentration of half-maximal effect; nearly all actives have a fitted effect of over 50% in size
The depositor's hits bear a star; i = inactive; ? = inconclusive; . = no result shown; [ ] = remark or other dose. % is set by controls: 0 for no effect and ±100 for the full control effect.

SMILES	Vaccinia mCherry	VACV Venus inh	Marburg entry inh	HCMV inh	FMDV inh	LASV entry inh
NC(=O)C1CCN(CC(O)CSc2ccccc2)CC1 (stereo not drawn)	.	.	.	9	5%	.
C=CCN1c2ccccc2[C@]23CCC(=O)N(CCCOC(C)C)C2=NC(C(=O)OC)=C(C(=O)OC)[C@H]13	.	.	-10%[14.2 µM]	.	.	.
CCOc1ccccc1NC(=O)CSc1nc2c(oc3ccccc32)c(=O)n1-c1ccc(F)cc1	-4%	8%	?	9	-6%	.
COc1ccc(/C=C2/SC(=S)N(CCCC(=O)Nc3ccc(O)cc3)C2=O)cc1OC	.	.	.	-73*	-21%	.
COc1cccc([C@H]2Oc3ccc(OC)cc3C(=NOCC[C@@H]3C=C[C@H](OC(C)=O)[C@@H](COC(C)=O)O3)[C@H]2O)c1	.	.	-24%[14.2 µM]	.	.	?
Oc1cc(O)cc(-c2cc3ccc(O)cc3o2)c1	-8%	-7%	.	31	-21%	.
CCCC(=O)N(Cc1cc(=O)[nH]c2ccccc12)c1ccc(C)cc1C	.	.	.	17	-21%	.
CCOC(=O)c1ccc(NC(=O)c2c(C)oc3nc(C)nc(N4CCCC4)c23)cc1	-4%	-18%	.	77	-8%	?
Cc1cc(F)ccc1O[C@H]1C=C[C@@H](c2ccc3c(c2)OCO3)O[C@@H]1CO	.	.	14%[14.2 µM]	.	.	.
CCCCOc1cccc(C(=O)Nc2cc3nn(-c4ccc(F)cc4)nc3cc2C)c1	-12%	-13%	?	20	53%	?
O=C(Cn1c(-c2cccs2)cc2ccccc21)NCCCN1CCN(c2ccccc2F)CC1	-28%	-22%	.	-68*	-19%	?
COc1cc(CC(=O)Nc2cccc(C(F)(F)F)c2)cc(OC)c1OC	-19%	-16%	?	-71*	?	-15%
COc1ccc(CCNC(=O)c2ccc(-c3ccc([N+](=O)[O-])cc3Cl)o2)cc1OC	-24%	-9%	?	1	13µM*	?
Cc1ccc(NC(=O)C2CCN(c3ncnc4c3nc3n4CCCCC3)CC2)cc1Cl	.	.	.	-14	?	.
CCn1nc(C)c(/C=N/NC(=S)Nc2ccc(Cl)cc2Cl)c1C	-22%	-14%	-18%	-103*	10%	-9%
CCc1c(-c2ccccc2)ncn1Cc1cccc(-c2ccccc2)c1	?	-23%	.	-68*	?	.
CCCOc1ccc(/C=N/NC(=S)Nc2ccccc2[N+](=O)[O-])c(O)c1	2.8µM*	?	?	-101*	?	8.2µM*
COc1ccc(C(=O)N[C@H]2CC[C@@]34CCCN3C(=O)CCC[C@H]4[C@H]2Cc2ccccc2)cc1	.	.	.	-3	.	.
c1ccc(Cn2ncc3c(Nc4ccccc4)ncnc32)cc1	.	.	.	15	-19%	.
CN(C)S(=O)(=O)Oc1cccc(C(=O)Nc2ccccc2Cl)c1	.	.	31%	9	-8%	-11%
COc1cc(/C=N/NC(=Nc2ccc(C)cc2)c2nc3ccccc3s2)ccc1O	.	.	?	-68*	18µM*	13µM*
Cc1ccc2c(c1)C(=O)C(=O)N2Cc1ccc(Br)cc1	-10%	?	.	-76*	0%	.
Cn1ccc2c(/C=C/c3ccc(F)cc3)cc3c(c21)C1CCC3C1 (stereo not drawn)	i	1%	.	-67*	-11%	.
CC[C@@H]1C=C(C)C[C@H](C)C[C@H](OC)[C@H]2O[C@@](O)(C(=O)C(=O)N3CCCC[C@H]3C(=O)O[C@H](/C(C)=C/[C@@H]3CC[C@@H](O)[C@H](OC)C3)[C@H](C)[C@@H](O)CC1=O)[C@H](C)C[C@@H]2OC	.	.	6.5µM*	.	.	?
O=c1cc(O)c2sc(Nc3ccc(Cl)c(F)c3)nc2[nH]1	?	8%	-12%[46.1 µM]	-77*	-5%	-10%
SMILES	Vaccinia mCherry	VACV Venus inh	Marburg entry inh	HCMV inh	FMDV inh	LASV entry inh
O=C(NC1CCN(Cc2ccccc2)CC1)c1ccccc1	.	.	.	-9	-16%	.
CCN1C/C(=C/c2ccc(OC)c(O)c2)C(=O)/C(=C/c2ccc(OC)c(O)c2)C1	?	?	.	-103*	-21%	.
Cc1ccc2nc(-c3ccccc3)nn2c1	8%	11%	8.9µM*	14	11µM*	1.1µM*
COCCCNC(=O)c1ccc(Cn2c(=O)c3ccccc3n(CC(N)=O)c2=O)cc1	27%	20%	7%[46.1 µM]	9	11%	?
COC(=O)c1ccccc1NC(=O)c1cnn2c1NC(=C1CC1)C=C2C(F)F	-1%	-17%	.	.	.	.
CC(=O)Nc1ccc(S(=O)(=O)N(C)c2ccc(OCCOc3ccccc3F)cc2)cc1	-14%	-7%	1%	0	-10%	-19%
O=C(CN1C(=O)COc2ccc(S(=O)(=O)N3CCCCCC3)cc21)N1CCN(c2ccc(Cl)cc2)CC1	-19%	-3%	5%[46.1 µM]	-14	0%	14%[46.1 µM]
FC(F)(F)c1cccc(-c2nc3c(NCCc4ccccn4)nccc3[nH]2)c1	.	.	.	-3	.	.
O=C(Nc1ccc2nc3n(c(=O)c2c1)CCCCC3)c1cc([N+](=O)[O-])ccc1F	.	.	.	-72*	32µM*	.
CC(C)CCNC(=O)CSCc1cnn(-c2ccccc2)c1-n1cccc1	-7%	-15%	0%[46.1 µM]	?	-15%	-2%[46.1 µM]
CCC(C)(C)n1nnnc1C(c1cc2cc(C)cc(C)c2[nH]c1=O)N1CCCC1 (stereo not drawn)	.	.	?	-5	18%	4%
O=C(c1ccc(CS(=O)c2ccccc2Cl)o1)N1CCN(c2cccc(C(F)(F)F)c2)CC1 (stereo not drawn)	-16%	?	.	-96*	?	-13%[46.1 µM]
c1ccc(Oc2ccc(Nc3ncc(-c4ccccc4)o3)cc2)cc1	.	.	.	.	.	0.25µM*
COc1ccc(NC(=O)/C(C#N)=C/c2c(C)nn(-c3ccc(F)cc3)c2Cl)cc1Cl	-11%	-7%	5%	-21	?	-7%
Cc1ccc(C(=O)Cn2c(=N)n(N)c3ccccc32)cc1	.	.	.	39	40µM*	.
CC(C)(C)Cc1c(-c2ccc(C#N)cc2)nc2c(Cl)cc(C(F)(F)F)cn12	9%	-10%	.	-83*	?	.
CCCCOc1ccccc1C1CC(=O)Nc2ccc3ccccc3c21 (stereo not drawn)	i[7.34 µM]	-8%[7.34 µM]	?	-92*	-21%	-23%[46.1 µM]
C=C1CC(COc2ccc3c(C)c(Cl)c(=O)oc3c2)(c2ccccc2)OC1=O (stereo not drawn)	10µM*	11µM*	7.1µM*	-98*	22µM*	10µM*
COc1ccc(/C=C2/SC(=S)N(CCC(=O)N3CCN(C)CC3)C2=O)cc1	-10%	-25%	?	?	17%	?
CN(c1ccc(-c2csc(NC(=O)C3CC(=O)N(Cc4ccco4)C3)n2)cc1)S(C)(=O)=O (stereo not drawn)	.	.	.	24	22µM*	.
O=C(NCCCNc1ccc([N+](=O)[O-])cc1)C(F)(F)F	-16%	-9%	?	32	-10%	1%
